The whole screen tested about 360,000 compounds, of which about 750 (0.21%) were called active. Not shown: some 2% with an inconclusive outcome. The full list was thinned out, with actives kept by preference. A number with no mark means an inactive call. Calls come from the whole dose curve; as a rule, active = well fitted falling curve with a large enough effect; inconclusive = small, poorly fitted or top-dose-only effect; inactive = no such curve, though single readings can be large or run the other way.
Experiment: qHTS Assay for Inhibitors of the HIV-1 protein Vpr; note: nearly all actives have a fitted effect of over 50% in size
Details: S. pombe RE007 Vpr strain, BacTiter-Glo ATP luminescence, 24 h; series mostly up to 92.2 µM; activity change, negative = less growth: at the top concentration
From the text: Human immunodeficiency virus type 1 (HIV-1), the causative agent of AIDS, contains a protein called viral protein R (Vpr) that plays an important role in the viral life cycle and the pathogenesis of HIV-1.
These Vpr specific activities include cytoplasmic-nuclear shuttling, induction of cell cycle G2 arrest and cell killing. The cytoplasmic-nuclear shuttling is believed to participate in nuclear transport of the proviral integration complex (PIC). The cell cycle G2 arrest induced by Vpr is thought to suppress human immune functions by preventing T cell clonal expansion and to provide an optimized cellular environment for maximal levels of viral replication. In addition, Vpr induces apoptosis, which may contribute to the depletion of CD4 T cells in HIV-infected patients. Since the Vpr-specific activities have been linked to such clinical manifestation of AIDS as activation of viral replication, suppression of host immune responses and depletion of CD4+ T-lymphocytes, identification of new molecular probes that can inhibit the Vpr activities could potentially provide a new approach to reduce Vpr-mediated detrimental effects in HIV-infected patients, and thus prolong patient's lives. Currently, there are no anti-Vpr drugs.
A fission yeast (Schizosaccharomyces pombe) model system for the Vpr studies has been developed which measures HIV-1 Vpr-induced cell death. This assay will be used for to screen the NIH Molecular Libraries Small Molecule Repository (MLSMR) identify small molecule HIV-1 Vpr inhibitors.
NIH Chemical Genomics Center [NCGC]
NIH Molecular Libraries Probe Centers Network [MLPCN]
Assay Submitter (PI): Richard Zhao, University of Maryland
The fission yeast RE007 strain was used, which carries a single integrated copy of HIV-1 vpr gene in the yeast chromosome. The starting culture was frozen stock 100ul of yeast RE007 in 150ml of *PMG+AL medium, Incubation in 30 degree plus 99% humidity for 18 hours. Next day dispensed 2.5ul of PMG+AL medium in each well to 1536 well white solid plate, then 23nL compound were delivered to each well using a pin tool. Check OD for overnight culture and add cell density at 0.01 for each well, incubation in 30 degree plus 99% humidity for 24 hours. After add 5 ul of *BacTiter/Glo detect reagent to each well at room temperature for 5 minutes then to red out results with Viewlux CCD camera.
% is set by controls: 0 for no effect and ±100 for the full control effect.

Point of comparison: CN(C)C(CNC(=O)c1cc(Br)c(Br)s1)c1ccco1 (stereo unspecified), “activity change, negative = less growth” value 3.37%. Against it:
- COc1ccc(-c2cc(C3CCN(c4ncccc4[N+](=O)[O-])CC3)[nH]n2)cc1 — higher, 12%
- CN(C)C(=O)c1cccc(-c2cnc3sc(NCc4ccc5c(c4)OCO5)nn23)c1 — higher, 17.8%
- Cc1cccc(C(=O)N2CCCC(Nc3ccc(C(C)C)cc3)C2)n1 (stereo unspecified) — lower, -10.3%
- Cc1nnsc1C(=O)Nc1cccc(Cl)c1C — lower, -7.71%
- CC1=C(C(=O)Nc2ccccc2)S(=O)(=O)CCO1 — higher, 14.7%
- COc1ccc(C(C)NC(=O)C2CCCC2)cc1 (stereo unspecified) — higher, 16.1%
- O=C(Cn1cc(C(F)(F)F)ccc1=O)Nc1ccc2c(c1)OCCO2 — lower, 1.56%
- CC1(C)Cc2c(sc(NC(=O)C(=O)N3CCOCC3)c2C#N)CO1 — lower, -3.12%
- S=C(Cc1ccc(Cl)cc1)N1CCOCC1 — lower, -11.5%
- CC1CCN(C(NC(=O)c2ccco2)C(=O)c2ccccc2)CC1 (stereo unspecified) — higher, 9.19%
- CCOC(=O)c1c(Cc2ccc(Cl)cc2)c[nH]c1C — lower, -1.99%
- COc1ccc(N=Nc2c(-c3ccc(OC)cc3)[nH]oc2=O)cc1 — lower, -3.2%
- COC1=CC(=O)OC(c2ccc(OC)cc2)C1 (stereo unspecified) — lower, 3.06%
- O=C(Nc1ccccc1F)c1ccc(Cn2cc(Br)cn2)cc1 — higher, 4.37%
- C[C@H](CO)N1C[C@H](C)[C@@H](CN(C)Cc2ccc3c(c2)OCO3)OCc2cnnn2CCCC1=O — lower, 3.04%
- Cc1ccccc1-n1nc(C)c2c1N=C1C(Cl)=CC(Cl)=CN1C2c1ccc(C(=O)O)cc1 (stereo unspecified) — lower, -12%
- O=C(NCC1CCCCC1)c1cc(S(=O)(=O)N2CCCCC2)ccc1N1CCOCC1 — lower, -20.1%
- COc1cccc2c1CCC(NC(C)=O)C2=O (stereo unspecified) — higher, 8%
- CCOc1ccc2[nH]c3nc(SCC(=O)NC4CCCC4)nnc3c2c1 — higher, 5.5%
- COc1ccc(CCN(C)C(=O)C23CC4CC(CC(Cl)(C4)C2)C3)cc1OC — higher, 10.3%
- COc1cccc(C(C(=O)NC2CCCC2)N(C(=O)c2ccco2)c2cccc(C(C)=O)c2)c1OC (stereo unspecified) — lower, -5.9%
- CCOc1ccc(C(=O)CCC(=O)NC2=NCCS2)cc1 — lower, -25.9%
- CCOc1ccc(-c2ccc(SCC(=O)N3CCOCC3)nn2)cc1 — lower, 1.07%
- O=C(O)CCCn1cc(NC(=O)COc2cccc(Cl)c2)cn1 — higher, 11.7%
- CC(NC(=O)COC(=O)C1CCN(S(=O)(=O)c2ccccc2C(F)(F)F)CC1)c1ccccc1 (stereo unspecified) — lower, -18.4%
- CCC1=C(OC(=O)N(CC)CC)N2C(=O)OC(=NCCc3c[nH]c4ccccc34)[C@]2(C)[C@H]2C1=CC[C@H]1C(=O)N(CC)C(=O)[C@H]12 — higher, 5.02%
- CSCCC(NS(=O)(=O)c1ccc2c(c1)oc(=O)n2C)C(=O)NC1CCCc2ccccc21 (stereo unspecified) — higher, 5.96%
- CC[C@]1(C(=O)OC)[C@H]2C(=O)N(C)C(=O)[C@H]2[C@H]2CN(C)C(=NCc3ccccc3)N21 — lower, -7.99%
- Cc1cc(C)cc(NC(=O)Cn2cnc3c(nnn3Cc3ccc(F)cc3)c2=O)c1 — higher, 18.1%
- CCc1nnc(NC(=O)CSCc2cc(=O)n3cc(C)sc3n2)s1 — higher, 7.37%

In the case of O=C(Nc1ccccc1)c1nnsc1S(=O)(=O)c1ccc(Cl)cc1, the Potency is reported as 6.31 µM (active).
With COc1ccc(N=C2C=CC(=O)O2)cc1 the Potency was 8.91 µM (active).
With Fc1ccccc1N=C1Nc2cccc3cccc1c23 the Potency was 25.1 µM (active).
For CCOc1ccc(C(=O)CCN2CCOCC2)cc1, the Potency was 39.8 µM (active).
For O=C1C(Cl)=C(Oc2ccccc2)C(=O)c2ccccc21, the Potency was 3.16 µM (active).
